# An excerpt weighted towards active compounds, which were near 1.4% of everything screened.
# AID504770: growth inhibition of E. coli YBA685, primary screen, V. cholerae RctB inhibitors; E. coli YBA685 rctB-dependent plasmid, OD600 growth, 3 h; hits give low values; z-score (no concentration beside the values); hit rate 0.27% among 130,000; in the data active means z-score below about -2, passing the limit was not always enough
# Mtb MbtI inh: MbtI salicylate synthase inhibitors, primary screen, biochemical, fluorescence intensity | hit rate 0.89% among 100,000 | AID 493033, 2011 | P9WFX0 | purified MbtI enzyme, fluorescence intensity read-out | inhibition, % (no concentration beside the values); in the data active means inhibition mostly above about 56%, no sharp cut-off; inactive means mostly below about 77%
# Mtb MenB inh: M. tuberculosis MenB inhibitors, primary screen, biochemical, absorbance. inhibition, % (no concentration beside the values). hit rate 0.43% among 100,000. MenB enzyme assay, absorbance read-out. 1,4-dihydroxy-2-naphthoyl-CoA synthase (Mycobacterium tuberculosis (strain ATCC 25618 / …; in the data active means inhibition above about 21%, passing the limit was not always enough
# PV pol inh: poliovirus RdRp elongation inhibitors, primary screen, biochemical, fluorescence polarization, total intensity. % elongation, % (compound at 16.7 µg/mL). Genome polyprotein (Poliovirus type 1 (strain Mahoney)), P03300. AID 588519, 2011. hit rate 0.66% among 150,000. poliovirus polymerase elongation; hits give low values; in the data active means % elongation below about 90%
# Target sequence (P03300 1749-2209 limits assumed): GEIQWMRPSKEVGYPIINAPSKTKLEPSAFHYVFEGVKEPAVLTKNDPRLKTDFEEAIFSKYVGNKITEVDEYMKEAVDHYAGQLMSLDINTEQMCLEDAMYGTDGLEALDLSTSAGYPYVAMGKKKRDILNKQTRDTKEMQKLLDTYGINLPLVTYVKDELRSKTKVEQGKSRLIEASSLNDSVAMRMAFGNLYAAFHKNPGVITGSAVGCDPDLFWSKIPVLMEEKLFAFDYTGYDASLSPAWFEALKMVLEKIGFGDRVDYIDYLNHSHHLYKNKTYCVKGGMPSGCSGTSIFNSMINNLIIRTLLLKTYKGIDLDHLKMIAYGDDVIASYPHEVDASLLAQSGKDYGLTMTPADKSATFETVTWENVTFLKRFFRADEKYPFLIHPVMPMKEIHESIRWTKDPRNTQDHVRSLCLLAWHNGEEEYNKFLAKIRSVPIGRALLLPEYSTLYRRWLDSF
# An asterisk follows results filed as active; i = inactive; nt = no result shown.
SMILES,AID504770,Mtb MbtI inh,Mtb MenB inh,PV pol inh
Nc1ccc(Oc2ccccc2)cc1,0.6,0,-39,102
N#Cc1ccc(-c2ccccc2)[nH]c1=O,-0.9,i,-22,100
Cc1cc(C)n(C(=O)c2ccc(NC(=O)C3CCCCC3)cc2)n1,-0.25,nt,nt,nt
Cc1cc(C(=O)COC(=O)C23CC4CC(CC(O)(C4)C2)C3)c(C)n1C1CC1,-0.1,-1,-21,104
CCc1nc(Nc2ccc(F)c(Cl)c2)c2c3c(sc2n1)CCCC3,nt,nt,nt,85*
CC(=O)N1CCN(C(=S)c2ccc(-c3ccc(C)cc3)o2)CC1,-0.05,80,2,96
S=C(c1ccc(-c2ccccc2)o1)N1CCN(c2ccccc2)CC1,-0.45,92*,2,68*
Cc1cc2nc3ccc(=[N+](C)C)cc-3sc2cc1N,13,nt,12,2.0*
S=C=NCCc1ccccc1,-0.9,65*,-23,89*
S=C(NC1CCCCC1)C(=S)NC1CCCCC1,2.1,37,10,82*
OCCP(c1ccccc1)c1ccccc1,-0.75,-26,61*,100
O=C(Nc1ccc(-c2nc3cc(Cl)ccc3o2)cc1)c1cc2ccccc2o1,nt,nt,nt,49*
S=C(NCc1ccco1)Nc1ccccc1,0.95,4,37*,102
O/N=C/c1nc2cc(Cl)ccc2o1,0.4,103,7,76*
c1ccc(OCCSc2nc3ccccc3n2CCOc2ccccc2)cc1,-0.05,1,-12,100
CC(NC(=O)CSc1nnc2c3ccccc3n(C)c2n1)c1ccccc1 (configuration not stated),0.9,nt,nt,nt
CCn1c(COc2cc(C)ccc2C)nnc1SC(C)C(=O)Nc1ccc2c(c1)OCO2 (configuration not stated),-0.15,5,-30,101
[O-][n+]1onc(-c2ccccc2)c1-c1ccccc1,0.25,-15,-33,103
CC1(C)CC(=O)C(C2(O)C(=O)NC(=O)NC2=O)=C(O)C1,-0.25,-3,-86,56*
O=S(=O)(c1ccc(Cl)cc1)N1CN(C2CCCC2)c2nc3ccccc3nc21,-0.65,-12,-10,nt
CN(C)C(=O)CSCc1c(Cl)cccc1Cl,0.4,4,-9,34*
O=C1NC(=O)N(c2ccccc2)C(=O)/C1=C/C=C/c1ccco1,-0.3,88*,-180,101
COc1ccc(-c2n[nH]c(=S)[nH]c2=O)cc1,0.3,77*,-35,94
S=c1[nH]nc(-c2ccncc2)o1,-0.45,97*,nt,nt
CC(C)NS(=O)(=O)c1ccc(N=Cc2c(O)n(C)c(=O)n(C)c2=O)cc1,-3.7*,32,-19,104
SMILES,AID504770,Mtb MbtI inh,Mtb MenB inh,PV pol inh
Nc1cccc2cccc(C(=O)O)c12,-0.8,-7,nt,89*
O=C(Oc1c(Cl)cc(Cl)c2cccnc12)c1ccco1,-3.4*,-8,-36,98
COc1ccc(S(=O)(=O)n2ccnc2C)cc1,-0.05,nt,nt,nt
O=C1C=CC(=O)N1Cc1ccccc1,-2.5*,-13,-3,103
C#CC(CC)(CC)NC(=O)c1oc2ccccc2c1CSc1nc(C)cs1,-0.95,10,7,103
O=C(CCS(=O)(=O)c1ccccc1)N(Cc1cccnc1)c1nc2ccc(F)cc2s1,nt,nt,nt,100
CCOC(=O)c1ccc(N=Cc2ccc(CC)cc2)cc1,-0.15,nt,7,97
CC(C)(C)c1c[n+](-c2ccccc2)c2n1CCCS2,2.1,-2,nt,100
Cc1ccc(-c2nc(N)sc2CC(=O)OCC(=O)NCc2cccs2)cc1,1.9,15,-43,110
FC(F)(F)c1ccccc1CN1CCN(CC2CC3C=CC2C3)CC1 (configuration not stated),-0.55,nt,-2,48*
CCN(CC)Cn1c(=O)sc2ccccc21,-0.5,27,-35,103
Cc1ccc2[nH]cc(CCNS(C)(=O)=O)c2c1,0.8,14,26*,102
N#C/C(=C\c1ccccc1Cl)S(=O)(=O)c1ccc(Cl)cc1,-1.1,-7,1,108
Cc1nc2sccn2c1-c1nc(-c2ccc(Br)o2)c(C(=O)c2ccc3c(c2)OCCO3)s1,0.3,98*,4,107
CCOC(=O)C1=C(CSc2nnc(-c3cccs3)n2-c2ccccc2)NC(=O)NC1C (configuration not stated),-2.5*,15,-40,105
O=c1oc2c3ccccc3oc(=O)c2c2ccccc12,0.25,22,-3,99
Cc1[nH]c2ccccc2c1C(c1ccccn1)N1CCN(CCO)CC1 (configuration not stated),0,18,nt,103
O=C(c1ccco1)N1CCN(C(=S)Nc2ccc(S(=O)(=O)Nc3ncccn3)cc2)CC1,-0.8,-10,-8,100
CSc1nc(NC(C)C)nc(N(C)C(N)=O)n1,1.1,16,21,102
Cc1cc(Cl)ccc1OCCSc1nnc(-c2cccs2)o1,nt,nt,nt,10*
O=C(NC1(O)C(=O)c2ccccc2C1=O)c1cnn(-c2ccccc2)c1C(F)(F)F,-1.4,-11,-2,48*
O=C(NCCC1=CCCCC1)c1ccc2cn[nH]c2c1,-1.4,19,0,101
Cc1nnc(SCc2ccc(C#N)cc2)n1C1CC1,-0.75,-6,-7,99
O=C1c2c(O)ccc(O)c2C(=O)c2c(NCCNCCO)ccc(NCCNCCO)c21,1.4,-7,0,-53*
COc1ccccc1-n1nnc(C(=O)N2CCCC2)c1N,1.4,0,31*,102
SMILES,AID504770,Mtb MbtI inh,Mtb MenB inh,PV pol inh
O=C1CCCC(=O)C1C(c1ccc(-c2cc(C(F)(F)F)ccc2Cl)o1)C1C(=O)CCCC1=O,-0.85,99*,-20,102
CCC(=O)C1=C(c2ccccc2)N(C(=O)CC)n2cnnc2S1,-1.5,-9,-17,104
Cc1ccc(/C=C2/C(=O)/C(=C/c3ccc(C)o3)C3CCC2N3C)o1,-1.6,58,-138,71
Brc1ccc(CNc2ccc3cn[nH]c3c2)s1,-0.95,-14,-37,58*
COc1ccc(C(=O)COc2c(F)c(F)cc(F)c2F)c(OC)c1,-0.15,5,-25,102
CN(C)c1ccc(NC(=S)N=P(c2ccncc2)(N(C)C)N(C)C)cc1,1.4,81*,-32,101
O=S(=O)(NNc1nccc(-c2cccnc2)n1)c1cccc(C(F)(F)F)c1,-1,55*,5,101
CN(C)CCN1C(=O)c2oc3ccccc3c(=O)c2C1c1cccnc1 (configuration not stated),1.8,3,-19,104
Cc1c(C(=O)Nc2cccc(F)c2)sc2nc(-c3cc4ccccc4oc3=O)[nH]c(=O)c12,nt,nt,nt,64*
C=CCc1cccc(O)c1O,-0.05,89*,nt,101
COc1ccc(Cl)cc1CN1CCCCC1,-1.4,nt,-14,110
CCN(c1ccc(OC)cc1)S(=O)(=O)c1ccc2c(c1)N(C(C)=O)CCO2,0.7,-16,12,103
CC(CC1CC(C)(C)OC1=O)c1nc(=S)[nH][nH]1 (configuration not stated),-0.45,64*,-10,95
CN(C)c1ccc(/C=C/c2noc(-c3ccccc3O)n2)cc1,nt,nt,nt,110
CCOC(=O)c1sc(NC(=O)c2cc3c(C)nn(Cc4ccccc4)c3s2)nc1C,-0.25,-4,-5,102
O=C(Sc1nnnn1-c1ccccc1)c1cccc(Cl)c1,0.2,nt,nt,nt
CC(=C/C(=O)O)/C=C/c1ccccc1,0.85,30,-23,102
CCS(=O)(=O)c1nnnn1-c1ccccc1,-0.2,29,42*,103

# Screens: PubChem BioAssay, ICCB-Longwood Screening Facility, Harvard Medical School
